Only some compounds are listed: those with a hit (about 4.3% of all), similar ones and a draw of the others.
Wnt act = activators of Wnt/beta-catenin signaling; Wnt/beta-catenin reporter cell assay, activator, plate reader; activation, % at 9.35 µM; actives 1.2% (n = 300,000); AID 743398; in the data active = activation above about 30%, passing the limit was not always enough;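 note: 0% = neutral control wells and 100% = positive control wells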
AF4-AF9 inh = blocks AF4 peptide binding to human AF9; P42568; AlphaScreen, biotin-AF4 peptide binding to FLAG-AF9; inhibition, % at 10 µM; actives 0.47% (n = 350,000); AID 651704;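 active = every replicate reaching a set inhibition limit, whatever the replicate mean, cut at about 25% in these data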;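 note: 0% = plate neutral control median and 100% = total signal loss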
Target sequence (P42568 whole entry, looked up): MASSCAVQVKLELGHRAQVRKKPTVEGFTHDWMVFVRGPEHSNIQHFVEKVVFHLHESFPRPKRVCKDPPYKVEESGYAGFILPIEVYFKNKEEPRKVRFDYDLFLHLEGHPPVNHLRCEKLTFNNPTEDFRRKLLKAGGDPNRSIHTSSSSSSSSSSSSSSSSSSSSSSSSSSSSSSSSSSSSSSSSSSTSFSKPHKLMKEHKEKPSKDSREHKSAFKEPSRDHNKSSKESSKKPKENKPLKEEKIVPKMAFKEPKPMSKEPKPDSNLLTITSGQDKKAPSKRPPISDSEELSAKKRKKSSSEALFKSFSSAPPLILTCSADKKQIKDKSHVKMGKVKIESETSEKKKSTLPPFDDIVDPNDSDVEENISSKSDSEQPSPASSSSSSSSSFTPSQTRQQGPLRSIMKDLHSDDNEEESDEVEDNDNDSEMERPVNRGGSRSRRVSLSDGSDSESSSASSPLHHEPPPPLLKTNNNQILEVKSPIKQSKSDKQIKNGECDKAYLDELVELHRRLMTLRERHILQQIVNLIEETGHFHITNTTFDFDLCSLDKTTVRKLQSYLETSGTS
esBAF inh = blocks esBAF chromatin remodeling in mouse ES cells; Bmi1-luciferase knock-in reporter, 24 h; 100% = twice the neutral-well signal; reporter increase, % at 12.5 µM; actives 2% (n = 350,000); AID 602393; in the data active = activation above about 40%;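 note: 0% = median of the plate's neutral control wells and 100% = double that signal; a rise in the Bmi1 reporter signal indicates esBAF inhibition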
SMARCA2 activ = activators of SMARCA2 function; MG213 cells, MMTV-luciferase reporter, dexamethasone, overnight; activation, % at 9.1 µM; actives 1% (n = 370,000); AID 652017; in the data active = activation above about 7.8%;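 note: 0% = vehicle wells and 100% = reference activator wells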
MITF act = activators of MITF-driven TRPM1 promoter activity in SK-MEL-5 cells | SK-MEL-5 TRPM1-promoter luciferase, 24 h; % of positive control, neutral wells = 0 | activation, % at 12.5 µM | actives 0.75% (n = 300,000) | AID 588334;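 active = mean activation of at least 80% with every replicate also reaching 80%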;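 note: 0% = neutral control wells and 100% = parthenolide positive control wells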
FGF22 binding = FGF22 (human) thermal shift binding; AID 651658; actives 1.5% (n = 340,000); activity (Tm shift, normalised), % at 9.99 µM; recombinant FGF22 thermal shift, SYPRO orange fluorescence; percent of sucrose octasulfate shift, DMSO zero;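 active = mean Tm shift, scaled 0 neutral to 100 positive control, at about 1.3% or above, every replicate too, limit read from the data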
The depositor's hits bear a star; u = inconclusive; x = not tested or not shown.

SMILES | Wnt act | AF4-AF9 inh | esBAF inh | SMARCA2 activ | MITF act | FGF22 binding
COCCCNC(=O)c1ccc(Cn2c(=O)c3ccccc3n(Cc3ccc([N+](=O)[O-])cc3)c2=O)cc1 | x | x | x | -2.7 | x | x
CC1=NNC(=O)C1CCC(=O)N/N=C(/C)c1ccc([N+](=O)[O-])cc1 (stereo unspecified) | -6.8 | -10.4 | -5.5 | -1.1 | 1.9 | 43.0*
O=C(Nn1cnc2ccccc2c1=O)c1c(F)cccc1F | 44.3* | -1.9 | -5.6 | -3.3 | -8.8 | 0.0
CN1CCN(C(=O)CSc2cc(=O)n(C)c3ccccc23)CC1 | -4.9 | -4.6 | x | 3.1 | -1.3 | 43.5*
Nc1ccc2nc(-c3cccs3)[nH]c2c1 | 13.5 | -0.6 | 44.2* | -1.4 | 58.5 | -0.4
COc1ccc(NC(=O)N(C)C[C@@H]2Oc3ccc(NC(=O)C4CCCCC4)cc3C(=O)N([C@H](C)CO)C[C@H]2C)cc1 | x | -3.5 | -3.9 | x | x | 0.0
Cn1cccc1C(=O)OCc1csc(-c2ccccc2)n1 | 71.2* | x | x | 4.9 | 21.6 | x
Cc1noc(C)c1NC(=O)N(C)C[C@H]1Oc2cc(C#CCC(C)C)ccc2S(=O)(=O)N([C@H](C)CO)C[C@@H]1C | x | 5.8 | 0.2 | x | x | -0.1
Cc1ccccc1COc1ccc(/C=C(\C#N)C(N)=O)cc1 | 4.8 | -7.9 | 6.5 | -1.0 | 35.7 | 43.9*
c1ccc(-c2cnc(-c3ccccc3)nn2)cc1 | 23.4 | -0.7 | -39.5 | 7.9* | 14.3 | 0.0
C[C@@H]1CN([C@@H](C)CO)S(=O)(=O)c2ccc(/C=C/c3ccccc3)cc2O[C@@H]1CN(C)C(=O)Nc1ccc(F)cc1 | x | 1.8 | -0.3 | x | x | 0.6
Nc1c(C(=O)Nc2ccc3c(c2)OCCO3)nnn1Cc1ccc(Br)cc1 | 36.2* | -5.6 | 126.2* | 4.8 | 111.1* | -0.2
C[C@H](CO)N1C[C@H](C)[C@@H](CN(C)S(C)(=O)=O)Oc2ccc(NC(=O)CCN3CCOCC3)cc2CC1=O | x | 1.8 | 0.8 | x | x | -0.2
O=C(O)/C=C/C(=O)Nc1ccc(C(=O)c2ccccc2)cc1 | -0.6 | 1.4 | x | 3.4 | 7.0 | 0.0
CCOc1ccc(C(=O)N2CCc3ccccc32)cc1 | -1.3 | 0.8 | 49.8* | 5.0 | x | -0.1
COCC#Cc1ccc2c(c1)O[C@H](CN(C)C(=O)C1CCOCC1)[C@@H](C)CN([C@H](C)CO)S2(=O)=O | x | -1.6 | -4.4 | x | x | 0.4
COc1ccccc1NC(=O)c1ccc(NC(=O)CN(C)Cc2ccccc2F)cc1 | -4.9 | 0.3 | x | -3.6 | -4.2 | 43.3*
Cc1ccc(S(=O)(=O)Nc2ccc3c(c2)C(=O)N([C@@H](C)CO)C[C@H](C)[C@H](CN(C)C(=O)C2CCCCC2)OCCCC[C@H](C)O3)cc1 | x | 1.9 | 1.5 | x | x | x
c1ccc(Cn2c(NCc3ccccn3)nc3ccccc32)cc1 | 0.0 | -0.5 | -4.9 | 5.1 | -12.4 | 43.5*
COc1cc(C(=O)Nc2ccc(NC(=O)c3ccco3)nc2)cc(OC)c1OC | -5.0 | x | -5.4 | -3.5 | -1.8 | x
Cc1cccc(C(=O)Nc2nc3ccc(S(C)(=O)=O)cc3s2)c1 | -1.3 | -0.5 | 46.0* | 1.5 | x | 0.2
Cc1noc(C)c1S(=O)(=O)Nc1ccc2c(c1)C(=O)N([C@@H](C)CO)C[C@@H](C)[C@@H](CN(C)S(C)(=O)=O)OCCCC[C@@H](C)O2 | x | 0.5 | 6.0 | x | x | 0.1
C[C@@H]1CCCCO[C@H](CN(C)S(=O)(=O)c2ccc(F)cc2)[C@H](C)CN([C@@H](C)CO)C(=O)c2cc(NC(=O)c3ccncc3)ccc2O1 | x | 1.9 | 5.2 | x | x | 0.3
CCCN1C[C@@H](C)[C@@H](OC)CN(C)C(=O)c2ccc(NC(=O)c3cccc(F)c3)cc2OC[C@@H]1C | x | u | -0.8 | x | x | 0.2
CCn1c2ccccc2c2cc(NC(=O)C(=O)N3CCOCC3)ccc21 | -1.3 | 1.8 | 70.8* | 4.6 | 69.6 | x
SMILES | Wnt act | AF4-AF9 inh | esBAF inh | SMARCA2 activ | MITF act | FGF22 binding
Cc1nc2ccccn2c1C(=O)/C=C/c1ccc(F)cc1 | x | x | 100.4* | 2.7 | -10.2 | x
O=C(c1ccccc1F)N1C[C@H]2[C@@H](c3ccccc31)[C@H](CO)N2C(=O)c1ccc(F)cc1 | x | 0.4 | -3.2 | x | x | -1.5
Cc1cc(=O)oc2cc(OC(=O)c3cncc(Br)c3)ccc12 | -0.6 | -2.7 | x | -2.5 | 17.6 | 43.9*
Cn1c(C(=O)N2CCc3ccccc3C2)cc2oc3ccccc3c21 | 2.6 | x | 54.8* | x | 60.8 | x
Cc1ccc(C)c(OCCC(=O)NCCc2ccc(Cl)cc2)c1 | 1.7 | -2.2 | -0.3 | -1.2 | -0.6 | 0.1
CN1/C(=C\C(=O)Nc2ccc(Cl)cc2)C(C)(C)c2ccccc21 | 2.1 | 6.4 | x | 0.2 | 0.5 | 43.6*
Cc1ccc(O)c(-c2cc(-c3cccc(F)c3)n[nH]2)c1 | 4.9 | x | 25.0 | 4.3 | -5.7 | x
CC(C)(C)c1csc(NC(=O)c2ccc(Cl)s2)n1 | x | x | 94.0* | 0.4 | 38.2 | x
CCc1cccc(NC(=O)c2sc3nc4n(c(=O)c3c2C)CCC4)c1 | 14.1 | 1.6 | 62.8* | 3.1 | 95.0* | 0.1
S=C(c1ccc(-c2ccc(Cl)cc2Cl)o1)N1CCCCC1 | 26.7 | x | 53.3* | -3.0 | 59.8 | x
COc1ccc(S(=O)(=O)Nc2ccc3c(c2)C(=O)N([C@H](C)CO)C[C@@H](C)[C@@H](CN(C)C(=O)CCC(F)(F)F)OCCCC[C@@H](C)O3)cc1 | x | -0.5 | 7.8 | x | x | 0.5
CCCN1C[C@H](C)[C@@H](OC)CN(C)C(=O)c2ccc(NC(=O)c3cccc(F)c3)cc2OC[C@H]1C | x | 45.4* | -0.6 | x | x | -0.2
Cc1csc(NC(=O)c2cc3c(s2)-c2ccccc2OC3)n1 | u | -5.9 | 85.7* | -2.0 | 7.1 | 0.3
Clc1cc(Cl)c2nc(N3CCOCC3)sc2c1 | 41.9* | x | 61.3* | 4.9 | x | x
COc1cc(C(=O)NC(=S)Nc2ccc([N+](=O)[O-])cc2C)cc(OC)c1OC | -1.7 | -0.1 | 6.0 | -2.0 | 7.0 | 0.7
O=C(c1cn(CC2CCCCC2)nn1)N1CCN(c2ccc(F)cc2)CC1 | 5.1 | 1.3 | 17.7 | -1.8 | 4.9 | -0.1
CC(=O)c1sc(N/N=C\c2ccc(Br)cc2)nc1C | 13.8 | x | x | 2.2 | 118.6* | x
O=C(Nc1ccc(Cl)cc1Cl)c1ccc2c(c1)OCCO2 | 51.8* | 0.4 | -5.2 | -1.5 | 50.0 | -0.2
CC(=O)N1CCc2cc(N=NC3=C(O)CC(C)(C)CC3=O)ccc21 | -0.6 | 1.8 | x | 7.8 | 47.6 | 43.0*

Screening data deposited in PubChem by several laboratories.
